Compound activity: PubChem, National Center for Advancing Translational Sciences (NCATS)
Compounds with a hit are over-represented: about 8.9% of the library has one in this group of screens.
IMPase cell inh: cell-permeable inhibitors of inositol monophosphatase (IMPase); CHO-M1 cells, IP1 accumulation, HTRF TR-FRET ratio; inhibition (IP1 accumulation), % at 46.1 µM; 120,000 tested, under 10 active; AID 901; active = well fitted curve in the direction sought with a large enough effect in the signal ratio, not every such curve was filed as active; inconclusive = small, poorly fitted or top-dose-only effect, or a change in a side signal; inactive = no such curve, though single readings can be large or run the other way; the % refers to the signal ratio;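 note: cells stimulated with carbachol in lithium chloride buffer; higher means more IMPase inhibition seen as more IP1 and lower FRET ratio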
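Measured: the HTRF emission ratio (665/620 nm) plus the 620 nm donor channel, each fitted to the Hill equation to give AC50. Cells were CHO-M1 given compounds up to 46 uM and a 30 min carbachol stimulation at 37C.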
IMPase Li cell: IMPase inhibition in cells with lithium potentiation; CHO-M1 cells, IP1 TR-FRET (IP-One), carbachol + lithium; Potency, µM (titrated, usually from 59.4 µM), most hits filed as inhibitors; actives 0.35% (n = 210,000);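 note: IP1 builds up when IMPase is blocked and the TR-FRET signal falls; nearly all actives have a fitted effect of over 50% in size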
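CHO cells stably expressing M1 receptor (2000/well) were cultured 16–30 h, then exposed to compounds with a small lithium addition for 30 min at 37C. IP1 was measured by TR-FRET competition; AC50 from Hill fits.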
NPSR antagonist: neuropeptide S receptor (human) antagonism, cAMP | CHO-NPSR cells, cAMP TR-FRET, antagonist mode | Potency, µM (series often up to 38.3 µM), actives largely listed as inhibitors | actives 1% (n = 220,000) | AID 1461; note: nearly all actives have a fitted effect of over 50% in size
Target sequence (Q6W5P4 whole entry, looked up): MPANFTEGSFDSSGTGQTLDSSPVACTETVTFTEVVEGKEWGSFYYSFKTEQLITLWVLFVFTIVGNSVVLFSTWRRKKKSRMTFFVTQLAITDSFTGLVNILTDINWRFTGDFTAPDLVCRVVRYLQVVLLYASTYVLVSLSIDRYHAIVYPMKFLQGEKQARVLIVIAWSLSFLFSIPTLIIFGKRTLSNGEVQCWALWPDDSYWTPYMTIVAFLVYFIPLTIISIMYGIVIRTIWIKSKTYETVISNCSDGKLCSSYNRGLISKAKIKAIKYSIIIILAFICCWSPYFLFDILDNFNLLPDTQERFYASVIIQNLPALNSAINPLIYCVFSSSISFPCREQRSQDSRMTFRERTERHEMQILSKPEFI
ALDH1A1 inh: blocks purified human ALDH1A1 activity; Purified ALDH1A1, NADH fluorescence, propionaldehyde substrate; Potency, µM (series often up to 75.3 µM), most hits filed as inhibitors; actives 7.3% (n = 220,000); active = well fitted inhibition curve with a large enough effect, not every such curve was filed as active; inconclusive = small, poorly fitted or top-dose-only effect, or another doubt; inactive = no such curve, though single readings can be large or run the other way
12-hLO inh: blocks human 12-lipoxygenase activity; purified 12-hLO, xylenol orange hydroperoxide absorbance; Potency, µM (highest dose often 57.1 µM), actives largely listed as inhibitors; actives 0.12% (n = 150,000); AID 1452; note: nearly all actives have a fitted effect of over 55% in size
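Hydroperoxide formation by human 12-lipoxygenase from 40 uM arachidonic acid was followed colorimetrically via ferric-xylenol orange complex, using the 573/405 nm absorbance ratio. Enzyme concentration was 150 nM, with 30 min reaction at room temperature.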
HPGD inh: HPGD (human) dehydrogenase inhibition | actives 4.3% (n = 150,000) | P15428 | Potency, µM, hits mostly inhibitors | AID 894 | purified HPGD, NADH fluorescence kinetic, PGE2 substrate; active = well fitted inhibition curve with a large enough effect, not every such curve was filed as active; inconclusive = small, poorly fitted or top-dose-only effect, or another doubt; inactive = no such curve, though single readings can be large or run the other way
Target sequence (P15428 whole entry, looked up): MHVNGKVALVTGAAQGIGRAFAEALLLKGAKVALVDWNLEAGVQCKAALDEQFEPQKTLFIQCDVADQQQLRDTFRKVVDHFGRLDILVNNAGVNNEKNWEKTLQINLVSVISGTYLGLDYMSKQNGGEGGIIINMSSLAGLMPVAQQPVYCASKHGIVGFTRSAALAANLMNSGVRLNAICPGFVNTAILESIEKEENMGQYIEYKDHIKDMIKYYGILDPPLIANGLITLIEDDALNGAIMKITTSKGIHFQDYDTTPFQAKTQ
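NADH formation kinetics: reaction with 30 uM PGE2 and 1 mM NAD+ (final), 20 nM enzyme, Tris-HCl pH 8 with Tween 20, after 15 min compound preincubation at room temperature. Fluorescence change, last versus first of five reads.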
Large screens that a line does not name were inactive; ! = a repeat was not active. Unless noted, calls come from the whole dose curve; as a rule, active = well fitted curve in the direction sought with a large enough effect; inconclusive = small, poorly fitted or top-dose-only effect, or another doubt; inactive = no such curve, though single readings can be large; an effect the other way counts as inactive or inconclusive.

Cc1ccc(-c2nnc(SCc3ccccc3F)o2)cc1	none
COc1nc(NC23CC4CC(CC(C4)C2)C3)nc(OC)n1	ALDH1A1 inh 25µM
CCN(Cc1ccccc1)c1ccc(/C=C(\C#N)c2ccccn2)cc1	ALDH1A1 inh 14.1µM (no result: IMPase Li cell, HPGD inh)
COC(=O)c1cc(NC(=O)Cc2ccc(OC)cc2)cc(C(=O)OC)c1	ALDH1A1 inh 0.89µM
CCCC(=O)Nc1ccc(C(=O)NNC(=O)c2cccc([N+](=O)[O-])c2)cc1	none (no result: IMPase cell inh, 12-hLO inh, HPGD inh)
COc1ccc(C(C#N)c2ccc(Cl)nn2)cc1 (configuration not stated)	ALDH1A1 inh inconclusive (no result: IMPase cell inh, 12-hLO inh, HPGD inh)
O=C(CSc1nnnn1C1CCCCC1)Nc1cccc(NC(=O)c2ccco2)c1	ALDH1A1 inh 28µM
C/C(Cl)=C/Cn1c(SCC(C)C)nc2c1c(=O)[nH]c(=O)n2C	IMPase cell inh inconclusive, ALDH1A1 inh inconclusive
Cc1ccccc1S(=O)(=O)Nc1nc2ccccc2nc1Cl	IMPase Li cell 3.5µM, ALDH1A1 inh inconclusive (no result: IMPase cell inh, 12-hLO inh, HPGD inh)
Cc1cc(C)cc(N2C(=O)CN(Cc3sccc3C)C2=S)c1	HPGD inh 28µM (no result: IMPase cell inh)
Cc1cccc(CN2CCN(CC(=O)O)C2=O)c1	IMPase cell inh inconclusive, IMPase Li cell 11µM, ALDH1A1 inh inconclusive
CCOC(=O)c1ccc(NC2=CC(=O)C(=O)c3ccccc32)cc1	HPGD inh 4.5µM
O=C(Nn1c(C2CCCCC2)nc2ccccc2c1=O)c1ccc(Cl)c([N+](=O)[O-])c1	none (no result: IMPase cell inh)
O=C(O)c1cccc(SSc2cccc(C(=O)O)c2)c1	HPGD inh 4.5µM (no result: IMPase cell inh, NPSR antagonist)
CCOC(=O)C1=C(C)NC2=C(C(=O)CCC2)C1c1ccc(N(C)C)cc1 (configuration not stated)	ALDH1A1 inh 28µM
O=C(CSc1nnnn1C1CC2CCC1C2)Nc1ccnc2ccccc12 (configuration not stated)	ALDH1A1 inh 2.5µM, HPGD inh inconclusive
COc1cc(OC)c(OC)cc1/C=N/Nc1ncnc2c1[nH]c1ccccc12	ALDH1A1 inh inconclusive, HPGD inh inconclusive (no result: IMPase cell inh)
N#CCc1nc(CSc2nc3ccccc3s2)cs1	ALDH1A1 inh inconclusive, 12-hLO inh inconclusive, HPGD inh 25µM
CC(=O)N1CCN(c2nc(N)c(C#N)c(CC#N)c2C#N)CC1	none (no result: IMPase cell inh, IMPase Li cell, 12-hLO inh, HPGD inh)
CC1(C)Oc2ccc(C(=O)N3CCCC3)cc2N(CC(=O)NCc2ccccc2)C1=O	none
COc1ccc(NC(=O)CSc2nnnn2C2CCCC2)cc1	ALDH1A1 inh 2.5µM (no result: IMPase cell inh, 12-hLO inh, HPGD inh)
CCc1cc2c(=O)n(Cc3ccco3)c(SCC(=O)N3CCCc4ccccc43)nc2s1	NPSR antagonist inconclusive, ALDH1A1 inh 4.47µM, 12-hLO inh inconclusive
Cn1nc(-c2ccc(Cl)cc2)nc2c(=O)n(C)c(=O)nc1-2	NPSR antagonist 1µM, ALDH1A1 inh inconclusive, HPGD inh inconclusive
O=C(Nc1cc(F)cc(F)c1)c1ccc(NCCCN2CCCCCC2)c([N+](=O)[O-])c1	none (no result: IMPase cell inh, 12-hLO inh, HPGD inh)
CCC(C(=O)Nc1ccccc1)c1ccccc1 (configuration not stated)	none (no result: IMPase cell inh)
COC(=O)c1ccc(OC(=O)CS(=O)c2ccccc2[N+](=O)[O-])cc1 (configuration not stated)	none (no result: IMPase cell inh, 12-hLO inh, HPGD inh)
CCCN1Cc2cccc(C(=O)NCCCOC(C)C)c2C1=O	ALDH1A1 inh 22µM
CCCNC(=O)c1ccc2snnc2c1	IMPase cell inh inconclusive, ALDH1A1 inh inconclusive
COC1=C/C(=C/c2c(N)n3c(nc2=O)sc2cc(S(C)(=O)=O)ccc23)C=CC1=O	none (no result: IMPase cell inh, IMPase Li cell, ALDH1A1 inh, 12-hLO inh, HPGD inh)
CCOC(=O)c1[nH]c(C)c(C(=O)OCc2c(C)noc2C)c1C	none
CCn1c(=O)c(=O)[nH]c2cc(C(=O)NC3CCCC3)ccc21	ALDH1A1 inh inconclusive (no result: IMPase cell inh, 12-hLO inh, HPGD inh)
CCOc1ccccc1CNC(=O)C1CCN(C(=O)c2sccc2-n2cccc2)CC1	ALDH1A1 inh 0.631µM
CCOC(=O)CSc1nc(-c2ccc(OC)cc2)ns1	ALDH1A1 inh 25µM, HPGD inh 35µM
CCOC(=O)C(CC)Sc1nc2c(c(=O)[nH]c(=O)n2C)n1C/C=C(/C)Cl (configuration not stated)	ALDH1A1 inh 3.5µM, HPGD inh 4µM
Cc1nc2ccccc2nc1SCC(=O)N1CCC(C)CC1	IMPase cell inh inconclusive, IMPase Li cell 13µM, NPSR antagonist inconclusive, ALDH1A1 inh inconclusive
CCOc1ccc(NC(=O)c2cccnc2C(=O)O)cc1	ALDH1A1 inh 22µM
Cc1c(=O)n(OCc2cccc(F)c2)c2ccccc2[n+]1[O-]	ALDH1A1 inh inconclusive
NC(=O)C1CCN(C(=O)CSc2nc3ccccc3s2)CC1	ALDH1A1 inh inconclusive
O=C1C2CCCN2c2ccc(S(=O)(=O)N3CCOCC3)cc2N1Cc1ccccc1F (configuration not stated)	ALDH1A1 inh inconclusive
CCS(=O)(=O)N1CCN(c2cccc(C)c2C)CC1	none
CCCn1c(Sc2nc3c(c(=O)[nH]c(=O)n3C)n2CCC)nc2c1c(=O)[nH]c(=O)n2C	HPGD inh 14µM
CC(Oc1ccc(Cl)cc1Cl)C(=O)Nc1ccc2oc(-c3ccncc3)nc2c1 (configuration not stated)	ALDH1A1 inh inconclusive, HPGD inh inconclusive
CCn1c(SCC(=O)NCc2ccco2)nnc1-c1ccncc1	none (no result: IMPase cell inh, 12-hLO inh, HPGD inh)
O=C(O)CSc1nnnn1C1CCCCC1	none (no result: IMPase cell inh, 12-hLO inh, HPGD inh)
CSc1ncccc1C(=O)Nc1ccc(S(=O)(=O)NC2=NCCCCC2)cc1	ALDH1A1 inh 8.9µM (no result: IMPase cell inh, 12-hLO inh, HPGD inh)
COc1cc(OC)cc(C(=O)Nc2ccc(S(=O)(=O)Nc3cc(C)nc(C)n3)cc2)c1	ALDH1A1 inh 5.01µM
Cc1ccc(N2C(=O)CC(N(CCc3ccccc3)C(=S)Nc3ccc(N(C)C)cc3)C2=O)cc1 (configuration not stated)	ALDH1A1 inh 28.2µM
COC(=O)COc1ccc(Oc2nc(NC(C)(C)C)nc(N3CCOCC3)n2)nn1	none (no result: IMPase Li cell, NPSR antagonist, ALDH1A1 inh, 12-hLO inh, HPGD inh)
CC1=C(C(N)=O)C(c2cccs2)n2nc(-c3cccc(C)c3)nc2N1 (configuration not stated)	none
Cc1ccc(C2C(C#N)=C(N)N(c3cccnc3)C3=C2C(=O)CCC3)c(C)c1 (configuration not stated)	none (no result: IMPase cell inh, 12-hLO inh, HPGD inh)
COC(=O)C1=CN(c2cccc(C)c2)C=C(C(=O)OC)C1c1cc(OC)c(O)c([N+](=O)[O-])c1	HPGD inh 16µM
CCn1c(O)c(N=NC(=O)CNc2cccc(C)c2)c2ccccc21	ALDH1A1 inh 28µM (no result: IMPase cell inh)
